In PubChem BioAssay (NCI):
Compounds without any hit were thinned out: in the full panel of roughly 79,000, 15% have a hit. Calls of active or inactive are those of the source. Rule as the data show it: active = growth inhibition above about 70%; inactive = the rest.

Assay: NCI Yeast Anticancer Drug Screen. Data for the rad14 strain (AID 159);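 also: 0% = growth of vehicle-treated control cultures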
Conditions: S. cerevisiae rad14 strain growth inhibition, stronger effect = higher value
Protocol: Growth inhibition of yeast strains with defined genetic alterations is measured as a screen for potential anti-cancer activity. Selected strains with alterations in DNA damage repair or cell cycle control were exposed to compounds and growth inhibition was measured relative to vehicle treated controls. The strain used in this assay is rad14

Measured: growth inhibition

C/C(=N\NC(=S)SCc1ccccc1)c1ccccn1
active: at 33.0 µM 94% | at 100.0 µM 92%
inactive: at 1.2 µM -10% | at 3.7 µM -4% | at 11.0 µM 31%

OCC(Cn1cncn1)(c1ccc(F)cc1F)n1cncn1 (stereo not given)
inactive: at 1.2 µM 57%
active: at 3.7 µM 74% | at 11.0 µM 83% | at 33.0 µM 76% | at 100.0 µM 74%

CC(/C=C/c1ccc2c(c1)OCO2)[N+](=O)[O-] (stereo not given)
inactive: at 1.2 µM 18% | at 3.7 µM 61%
active: at 11.0 µM 100% | at 33.0 µM 99% | at 100.0 µM 100%

CC(C)(CN1CCCCC1)C(=O)CC(SCCS(=O)(=O)O)c1ccc(Br)cc1 (stereo not given)
inactive: at 1.2 µM 6% | at 3.7 µM 19% | at 11.0 µM 42% | at 33.0 µM 39% | at 100.0 µM 51%

OC1CCCc2c1cc1ccc3cccc4ccc2c1c34 (stereo not given)
inactive: at 1.2 µM 0% | at 3.7 µM 13%
active: at 11.0 µM 99% | at 33.0 µM 97% | at 100.0 µM 91%

c1ccc2c(c1)sc1cc3ccncc3cc12
active: at 100.0 µM 97%
inactive: at 1.2 µM 2% | at 3.7 µM 7% | at 11.0 µM 16% | at 33.0 µM 36%

CCCS(=O)(=O)Nc1ccc(Nc2c3ccccc3nc3ccccc23)c(OC)c1
inactive: at 1.2 µM -62% | at 3.7 µM -61% | at 11.0 µM -43% | at 33.0 µM -16% | at 100.0 µM 66%

CCCCc1cc(O)ccc1O
inactive: at 1.2 µM 2% | at 3.7 µM 3% | at 11.0 µM 18% | at 33.0 µM 31% | at 100.0 µM 35%
